A selection: hits, their analogues and other compounds. The true share with any hit is near 3.5%.
Anthrax LF prot = inhibitors of Bacillus anthracis lethal factor protease; P15917; multiplex microsphere protease cleavage assay, LF; inhibition, % at 10 µM; 360,000 tested, 0.12% active; AID 588501; further: plate controls were buffer without enzyme for full effect and enzyme alone for no effect
Target sequence (P15917 whole entry, looked up): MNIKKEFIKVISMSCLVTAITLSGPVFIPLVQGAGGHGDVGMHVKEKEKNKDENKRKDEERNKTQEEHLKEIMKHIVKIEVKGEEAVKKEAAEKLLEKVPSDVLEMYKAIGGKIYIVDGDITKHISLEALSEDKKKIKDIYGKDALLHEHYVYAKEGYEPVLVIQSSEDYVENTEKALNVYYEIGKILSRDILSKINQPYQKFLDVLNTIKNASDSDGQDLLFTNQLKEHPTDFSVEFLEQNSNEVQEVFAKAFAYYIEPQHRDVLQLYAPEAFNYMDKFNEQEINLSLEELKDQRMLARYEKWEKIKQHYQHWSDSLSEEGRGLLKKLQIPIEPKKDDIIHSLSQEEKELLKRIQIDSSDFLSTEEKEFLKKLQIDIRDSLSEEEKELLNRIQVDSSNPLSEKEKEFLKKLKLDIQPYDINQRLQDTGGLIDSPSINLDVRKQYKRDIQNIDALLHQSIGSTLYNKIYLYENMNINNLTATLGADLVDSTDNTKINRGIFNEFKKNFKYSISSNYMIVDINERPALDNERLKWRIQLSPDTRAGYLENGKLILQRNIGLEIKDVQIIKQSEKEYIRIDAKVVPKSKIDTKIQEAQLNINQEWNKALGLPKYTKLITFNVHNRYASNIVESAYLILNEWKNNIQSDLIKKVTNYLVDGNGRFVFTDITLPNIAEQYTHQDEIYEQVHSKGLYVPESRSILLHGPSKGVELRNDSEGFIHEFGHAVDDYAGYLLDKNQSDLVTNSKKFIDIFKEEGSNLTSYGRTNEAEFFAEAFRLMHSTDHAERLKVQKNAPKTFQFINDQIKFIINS
Autofluor counter = counter-screen for toxin protease inhibitors: compound fluorescence; compound autofluorescence counterscreen, microsphere flow cytometry; stronger effect = higher value; fluorescence intensity (test concentration not listed); 360,000 tested, 3.1% active; in the data active means fluorescence intensity above about 16000; inconclusive means no clear call, values can overlap the other calls
BoNT F protease = blocks Botulinum neurotoxin F light chain protease; Multiplex microsphere protease cleavage assay, flow cytometry; inhibition, % at 10 µM; 360,000 tested, 0.22% active; AID 588497; in the data active means inhibition above about 35%, passing the limit was not always enough; inconclusive means no clear call, values can overlap the other calls; further: plate controls were buffer without enzyme for full effect and enzyme alone for no effect
BoNT-A LC inh2 = blocks Botulinum neurotoxin A light chain protease. multiplex microsphere protease substrate cleavage, flow cytometry. inhibition, % at 10 µM. 360,000 tested, 0.17% active. AID 588499; further: plate controls were buffer without enzyme for full effect and enzyme alone for no effect
* marks the source's active call; other numbers are inactive results; u = inconclusive. Unless noted, no stated cut-off is given here; in the data, active means inhibition above about 30%; inconclusive means no clear call, values can overlap the other calls; inactive means below that.

SMILES	Anthrax LF prot	Autofluor counter	BoNT F protease	BoNT-A LC inh2
COc1cccc(C(=O)Nc2c(C(N)=O)oc3ccccc23)c1	4	5839	-4	0
COCCNC(=O)c1c(NC(=O)c2ccco2)n(Cc2ccccc2)c2nc3ccccc3nc12	5	3129	8	12
CC1(Oc2cccc(C#N)c2)CCN(Cc2csc3ccccc23)C1 (stereo not given)	-1	3942	-16	0
Cc1c(NC(=O)C(C)OC(=O)Cc2ccccc2)c(=O)n(-c2ccccc2)n1C (stereo not given)	1	24503*	-4	-3
CCc1ccc(N2C(=O)/C(=C/c3cccs3)N(CC(=O)OC)C2=S)cc1	-1	23041*	3	u
C=CCNC(=O)c1oc2ccc(S(=O)(=O)N(CC)CC)cc2c1C	-2	24786*	-5	-4
Cc1cc(=O)n2[nH]c(-c3ccco3)nc2n1	1	6348	-3	0
C=CCn1c(SCC(=O)NCc2ccccc2)nnc1C1CCCCC1	0	3173	-2	1
Cc1cccc(Nc2nc(N)nc(CN3CCN(c4ccccc4)CC3)n2)c1	-3	23528*	-5	u
O=C(COc1ccccc1)N(Cc1ccccc1)c1nc(-c2ccccc2)cs1	-1	21962*	2	1
CC(C)OC(=O)C1Cc2ccccc2CN1S(=O)(=O)c1cccs1 (stereo not given)	2	3819	-12	0
N#Cc1c(NC(=O)CSC2=NCCS2)sc2c1CCCC2	-1	16243*	-3	0
COc1ccccc1N(C(=O)NCc1ccccc1)C1=NCC(C)S1 (stereo not given)	4	4373	1	0
Cc1c(C)c2cc(Cl)c(O)c(CN3CCCC(C)C3)c2oc1=O (stereo not given)	-4	22975*	2	0
CCOc1cc2[nH]c(=S)n(CCCC(=O)N3CCC4(CC3)OCCO4)c(=O)c2cc1OCC	1	22729*	0	-1
COc1cc(SC)ccc1C(=O)NCc1ccccc1	-2	2043	0	0
CCN1C(=O)[C@H]2[C@H]3CN=C(SCC(=O)c4ccccc4)N3[C@@](C)(C(=O)OC)[C@H]2C1=O	3	2919	-2	0
C(=N\c1nc2ccccc2[nH]1)/c1cccs1	-2	23619*	-2	u
O=c1c2c([N+](=O)[O-])cc([N+](=O)[O-])cc2sn1Cc1ccccc1	-10	3488	56*	50*
O=C(CN1CCc2ccccc2C1)NCc1ccco1	-8	19256*	3	3
O=C(CCCn1c(SCC(=O)NCC2CCCO2)nc2ccccc2c1=O)NCC1CCCO1 (stereo not given)	-1	20974*	-4	-2
CC12CCC(C(=O)NC(c3ccccc3)c3ccccc3)(OC1=O)C2(C)C (stereo not given)	0	22368*	5	4
CC(C)C[C@@H](CN)NC(=O)c1nc[nH]c1C(=O)N[C@@H](C)C(=O)CNC[C@H](C)NC(=O)c1nc[nH]c1C(=O)N[C@@H](CC(C)C)C(=O)O	-6	3693	-5	0
N#Cc1ccc(-c2nc3ccc(Cl)cn3c2Cc2ccccc2C(F)(F)F)cc1	-3	6540	2	1
O=C1CC(N2CCN(c3nc4ccccc4s3)CC2)C(=O)N1c1cccc(F)c1 (stereo not given)	-8	23609*	-1	-2
SMILES	Anthrax LF prot	Autofluor counter	BoNT F protease	BoNT-A LC inh2
O=C(COc1ccc2ccccc2c1Br)N1CCN(c2ccccn2)CC1	-1	21691*	1	2
Cc1ccc(C(C#N)N2CCOCC2)cc1 (stereo not given)	1	22170*	2	1
O=c1oc2ccccc2cc1-c1nc2c(s1)CCCC2	7	23234*	6	u
O=C1CS/C(=N\C(=O)N2c3ccccc3Sc3ccccc32)N1	1	24179*	-3	-1
C[C@H](NC(=O)c1ccccc1Cl)C(=O)OC(C(=O)Nc1cc(C(F)(F)F)ccc1Cl)c1ccccc1 (stereo not given in full)	1	2808	-18	0
c1ccc(-c2nnc(SCc3nc4ccccc4[nH]3)n2Cc2ccco2)cc1	-1	22637*	4	u
Cc1c(CCC(=O)O)c(=O)oc2cc(OCc3cccc(Cl)c3)ccc12	4	3151	40*	0
COc1ccc(/C=C2/SC(=S)N(CCC(=O)O)C2=O)cc1	-2	21113*	-1	-2
CC(=O)NC(Cc1ccccc1)C(=O)NC1CCN(C(=O)c2ccc([N+](=O)[O-])cc2)CC1 (stereo not given)	0	2477	-4	0
CCN(C(=O)Cc1c(C(=O)O)[nH]c2ccccc12)c1cc(OC)ccc1OC	-4	20129*	-1	0
CCc1c(C)c2ccc(OCC(N)=O)cc2oc1=O	1	24076*	-3	-2
COc1ccc2c(c1)c(C(C)=O)c(C)n2CCc1ccccc1	9	3203	-17	0

Compound activity deposited in PubChem by NMMLSC.
